The results in this text go back to PubChem BioAssay.

Structures are written as SMILES.

Fibroblast growth factor 2 (Homo sapiens), sequence (P09038 whole entry, looked up): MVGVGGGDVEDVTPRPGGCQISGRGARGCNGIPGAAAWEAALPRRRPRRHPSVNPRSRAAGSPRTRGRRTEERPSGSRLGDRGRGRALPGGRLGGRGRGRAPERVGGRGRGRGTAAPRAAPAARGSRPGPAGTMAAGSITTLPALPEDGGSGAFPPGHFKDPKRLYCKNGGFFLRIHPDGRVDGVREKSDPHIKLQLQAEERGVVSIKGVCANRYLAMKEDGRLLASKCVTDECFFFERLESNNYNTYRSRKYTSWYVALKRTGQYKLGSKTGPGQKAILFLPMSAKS

The test addresses Fibroblast growth factor 2 (Homo sapiens) (UniProt P09038). As to the kind of experiment: basic fibroblast growth factor binding to printed compounds – biochemical, small-molecule microarray, 635/667 nm fluorescence, primary screen (AID 1133). As to conditions: FGF2, fluorescence 635/667, higher = more signal.
With `CCOC(=O)CCN1C(=O)[C@H]2[C@H]3[C@H](O)[C@H](O)CC(=NNC(=O)OCc4ccc(OC)cc4)[C@@H]3CC[C@H]2C1=O`, the composite z-score worked out at 0.474.
`CCN1C(=O)[C@H]2[C@H]3[C@H](O)[C@H](O)CC(=NOC(C)CN4CCCCc5nc(C)c(C)cc54)[C@@H]3CC[C@H]2C1=O` (some centres not stated) gave a composite z-score of 0.541.
In turn, `C#CCCCON=C1C[C@@H](O)[C@@H](O)[C@@H]2[C@@H]3C(=O)N(CCC(=O)OCC)C(=O)[C@@H]3CC[C@@H]12` came in with a composite z-score of -0.823.
Next, `CCN1C(=O)[C@H]2[C@H]3[C@H](O)[C@H](O)CC(=NO[C@@H]4O[C@H](CO)[C@@H](O)[C@H](O)[C@H]4O)[C@@H]3CC[C@H]2C1=O`: 0.0724; `COCC1=C2[C@@H](CCc3ccccc3)OB(O)C[C@@H]2n2c(=O)n(-c3ccccc3)c(=O)n2C1`: 0.506; `CN1C(=O)C2C=CC(C(O)c3ccc(Br)cc3)N(N(c3ccccc3)c3ccccc3)C2C1=O` (configuration not stated): -0.538.
As to `CC(CCN1CCCCc2nc(C)c(C)cc21)=NOC(C)CN1CCCCc2nc(C)c(C)cc21` (configuration not stated), the composite z-score was 1.3.
